From the supplement of paper PMC11732987, “Enantioselective OTUD7B fragment discovery through chemoproteomics screening and high-throughput optimisation” (Communications Chemistry, 2025)

What was measured:
Experiment in all cases: log2 ratio of Biotin-Ahx-Ub-VS probe labelling (fragment/DMSO); higher = less target engagement (more negative = stronger competition), active = hit call of the paper (q ≤ 0.05, log2 ratio ≤ -1)
Conditions in all cases: compound concentration: 200 uM; treatment time: 3 h
USP34 = USP34 (UniProt Q70CQ2)
USP34, sequence (Q70CQ2 whole entry, the tested form may be a part): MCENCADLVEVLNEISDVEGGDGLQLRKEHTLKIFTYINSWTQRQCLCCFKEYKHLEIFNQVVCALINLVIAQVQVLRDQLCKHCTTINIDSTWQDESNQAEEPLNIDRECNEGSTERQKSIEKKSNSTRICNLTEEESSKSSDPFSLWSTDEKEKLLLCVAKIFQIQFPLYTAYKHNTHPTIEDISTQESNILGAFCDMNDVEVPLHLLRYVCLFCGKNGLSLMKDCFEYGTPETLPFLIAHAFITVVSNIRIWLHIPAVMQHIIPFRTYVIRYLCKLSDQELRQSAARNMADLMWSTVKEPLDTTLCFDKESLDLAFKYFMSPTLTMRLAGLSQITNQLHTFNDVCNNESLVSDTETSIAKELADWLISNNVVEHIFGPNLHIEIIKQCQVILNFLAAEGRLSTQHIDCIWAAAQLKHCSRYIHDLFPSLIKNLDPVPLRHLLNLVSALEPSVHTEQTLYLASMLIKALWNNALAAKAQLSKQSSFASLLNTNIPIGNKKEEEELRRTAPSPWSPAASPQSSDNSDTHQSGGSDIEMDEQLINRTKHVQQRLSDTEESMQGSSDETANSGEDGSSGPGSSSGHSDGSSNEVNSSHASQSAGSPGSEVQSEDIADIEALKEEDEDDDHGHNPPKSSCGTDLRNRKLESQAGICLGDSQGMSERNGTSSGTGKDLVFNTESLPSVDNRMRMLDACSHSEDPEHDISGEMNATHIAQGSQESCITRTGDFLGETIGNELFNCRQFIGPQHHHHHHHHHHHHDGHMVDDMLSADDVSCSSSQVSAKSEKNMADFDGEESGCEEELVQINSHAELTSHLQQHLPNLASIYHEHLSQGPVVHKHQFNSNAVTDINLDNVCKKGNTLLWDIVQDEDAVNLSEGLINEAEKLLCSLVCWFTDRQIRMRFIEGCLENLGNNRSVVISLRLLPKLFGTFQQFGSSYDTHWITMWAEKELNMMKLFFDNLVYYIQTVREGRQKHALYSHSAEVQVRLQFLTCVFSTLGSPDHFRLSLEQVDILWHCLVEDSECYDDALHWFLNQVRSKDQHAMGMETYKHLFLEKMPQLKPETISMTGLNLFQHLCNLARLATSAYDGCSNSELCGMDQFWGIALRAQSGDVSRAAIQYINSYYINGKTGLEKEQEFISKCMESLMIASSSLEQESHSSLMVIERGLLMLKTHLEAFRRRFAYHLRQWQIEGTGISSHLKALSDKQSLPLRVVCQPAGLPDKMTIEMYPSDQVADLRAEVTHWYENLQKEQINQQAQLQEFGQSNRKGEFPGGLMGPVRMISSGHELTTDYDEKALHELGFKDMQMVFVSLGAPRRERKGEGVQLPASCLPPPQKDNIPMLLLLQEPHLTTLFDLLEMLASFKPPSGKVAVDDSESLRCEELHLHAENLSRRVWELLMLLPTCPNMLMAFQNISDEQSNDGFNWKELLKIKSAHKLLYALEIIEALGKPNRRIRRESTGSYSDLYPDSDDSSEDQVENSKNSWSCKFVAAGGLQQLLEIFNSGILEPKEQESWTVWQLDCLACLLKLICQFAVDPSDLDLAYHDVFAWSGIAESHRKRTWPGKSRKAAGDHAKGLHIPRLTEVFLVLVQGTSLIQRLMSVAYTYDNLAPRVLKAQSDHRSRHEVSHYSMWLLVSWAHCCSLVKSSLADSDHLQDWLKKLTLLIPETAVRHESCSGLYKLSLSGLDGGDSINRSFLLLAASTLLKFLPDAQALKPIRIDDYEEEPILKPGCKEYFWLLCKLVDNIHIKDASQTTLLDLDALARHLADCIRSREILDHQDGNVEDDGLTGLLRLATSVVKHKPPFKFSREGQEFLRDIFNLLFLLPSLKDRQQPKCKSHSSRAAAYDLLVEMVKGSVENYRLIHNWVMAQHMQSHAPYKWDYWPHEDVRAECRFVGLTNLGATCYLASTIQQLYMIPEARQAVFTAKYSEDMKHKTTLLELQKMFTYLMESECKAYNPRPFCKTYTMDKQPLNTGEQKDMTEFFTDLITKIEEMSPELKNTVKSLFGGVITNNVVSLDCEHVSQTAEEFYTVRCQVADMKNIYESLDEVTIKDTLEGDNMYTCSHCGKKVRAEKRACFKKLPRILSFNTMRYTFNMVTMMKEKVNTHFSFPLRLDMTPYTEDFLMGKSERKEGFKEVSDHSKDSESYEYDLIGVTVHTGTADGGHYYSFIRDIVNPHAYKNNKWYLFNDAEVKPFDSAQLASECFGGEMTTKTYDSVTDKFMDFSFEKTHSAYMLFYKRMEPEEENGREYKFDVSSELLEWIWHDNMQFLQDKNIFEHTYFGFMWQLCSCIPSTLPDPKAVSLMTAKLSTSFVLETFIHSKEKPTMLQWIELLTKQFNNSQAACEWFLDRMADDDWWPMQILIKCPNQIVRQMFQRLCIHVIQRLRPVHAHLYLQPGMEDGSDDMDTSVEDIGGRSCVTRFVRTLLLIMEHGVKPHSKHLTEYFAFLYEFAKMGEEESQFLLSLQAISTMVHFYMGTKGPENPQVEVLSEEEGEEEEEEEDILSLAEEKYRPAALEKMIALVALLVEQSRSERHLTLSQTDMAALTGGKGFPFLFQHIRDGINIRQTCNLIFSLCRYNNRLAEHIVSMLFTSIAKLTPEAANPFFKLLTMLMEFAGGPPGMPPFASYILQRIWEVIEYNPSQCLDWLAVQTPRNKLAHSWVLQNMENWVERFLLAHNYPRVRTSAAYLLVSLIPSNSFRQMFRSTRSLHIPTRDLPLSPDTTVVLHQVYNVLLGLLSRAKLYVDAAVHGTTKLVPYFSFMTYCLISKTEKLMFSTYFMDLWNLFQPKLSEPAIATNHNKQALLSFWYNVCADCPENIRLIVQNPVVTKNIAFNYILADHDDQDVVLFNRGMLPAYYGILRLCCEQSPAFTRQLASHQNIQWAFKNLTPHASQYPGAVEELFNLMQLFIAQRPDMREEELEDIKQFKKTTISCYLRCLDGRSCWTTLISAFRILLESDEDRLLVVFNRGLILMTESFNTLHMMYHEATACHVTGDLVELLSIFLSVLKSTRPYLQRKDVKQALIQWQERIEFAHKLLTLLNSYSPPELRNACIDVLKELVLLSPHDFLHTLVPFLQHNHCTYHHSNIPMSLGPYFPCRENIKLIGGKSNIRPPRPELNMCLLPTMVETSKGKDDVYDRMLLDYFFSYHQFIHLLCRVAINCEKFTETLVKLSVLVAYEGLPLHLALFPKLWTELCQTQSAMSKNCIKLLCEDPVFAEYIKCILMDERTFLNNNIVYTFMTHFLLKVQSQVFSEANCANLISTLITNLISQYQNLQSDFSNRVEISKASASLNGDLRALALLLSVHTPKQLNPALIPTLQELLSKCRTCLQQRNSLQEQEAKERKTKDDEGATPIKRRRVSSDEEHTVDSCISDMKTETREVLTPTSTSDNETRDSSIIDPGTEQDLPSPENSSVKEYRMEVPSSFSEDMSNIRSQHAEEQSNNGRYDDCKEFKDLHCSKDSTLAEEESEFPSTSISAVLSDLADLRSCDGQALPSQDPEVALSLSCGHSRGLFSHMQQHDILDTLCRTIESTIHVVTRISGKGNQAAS
Procedure, shortened: (§1)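 HEK293T lysate in Tris/CHAPS/IGEPAL buffer with protease inhibitors (495 µg per sample) was given fragment at 200 µM or vehicle for 3 h, in triplicate. It then received Biotin-Ahx-Ub-VS at 0.5 µM final for 1 h. Labelled DUBs were NeutrAvidin-enriched, digested with LysC and trypsin, and run by diaPASEF LC-MS/MS. Values are average log2 fragment/vehicle ratios by unpaired t-test on global-median-normalised Spectronaut quantities of proteins with ≥2 unique peptides.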

USP36 = biological target: T1, USP36 (UniProt Q9P275)
T1 sequence (whole entry): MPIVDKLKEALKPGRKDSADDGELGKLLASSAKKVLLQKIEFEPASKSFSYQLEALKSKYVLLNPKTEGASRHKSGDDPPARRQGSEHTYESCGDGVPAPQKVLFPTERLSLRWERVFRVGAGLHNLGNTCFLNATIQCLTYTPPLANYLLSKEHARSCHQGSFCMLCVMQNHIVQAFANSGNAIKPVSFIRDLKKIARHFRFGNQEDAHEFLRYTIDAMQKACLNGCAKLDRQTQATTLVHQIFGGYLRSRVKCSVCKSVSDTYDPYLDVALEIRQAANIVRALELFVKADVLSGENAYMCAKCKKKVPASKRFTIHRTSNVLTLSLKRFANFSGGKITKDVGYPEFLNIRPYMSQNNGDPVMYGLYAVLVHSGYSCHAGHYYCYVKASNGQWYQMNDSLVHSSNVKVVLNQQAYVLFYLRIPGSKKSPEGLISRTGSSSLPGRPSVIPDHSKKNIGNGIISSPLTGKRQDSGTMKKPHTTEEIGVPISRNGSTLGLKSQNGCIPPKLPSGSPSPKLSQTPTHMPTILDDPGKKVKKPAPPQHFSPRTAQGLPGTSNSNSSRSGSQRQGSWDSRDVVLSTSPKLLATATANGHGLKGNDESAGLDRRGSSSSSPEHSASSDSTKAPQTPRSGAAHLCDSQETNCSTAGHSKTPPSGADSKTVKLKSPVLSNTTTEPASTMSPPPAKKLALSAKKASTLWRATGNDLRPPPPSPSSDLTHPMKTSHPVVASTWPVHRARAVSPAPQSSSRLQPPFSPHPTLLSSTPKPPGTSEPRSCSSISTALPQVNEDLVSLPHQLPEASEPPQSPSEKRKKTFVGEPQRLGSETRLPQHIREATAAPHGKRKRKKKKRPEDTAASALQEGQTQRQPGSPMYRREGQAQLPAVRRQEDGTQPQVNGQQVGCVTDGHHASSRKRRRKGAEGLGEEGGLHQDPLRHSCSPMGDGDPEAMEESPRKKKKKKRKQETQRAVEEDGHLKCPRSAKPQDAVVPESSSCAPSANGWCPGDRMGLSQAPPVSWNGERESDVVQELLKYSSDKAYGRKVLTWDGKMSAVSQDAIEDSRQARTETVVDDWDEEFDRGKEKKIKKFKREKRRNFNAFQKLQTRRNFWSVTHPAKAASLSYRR
Procedure, shortened: as §1

USP38 = biological target: T2, USP38 (UniProt Q8NB14)
T2 sequence (whole entry): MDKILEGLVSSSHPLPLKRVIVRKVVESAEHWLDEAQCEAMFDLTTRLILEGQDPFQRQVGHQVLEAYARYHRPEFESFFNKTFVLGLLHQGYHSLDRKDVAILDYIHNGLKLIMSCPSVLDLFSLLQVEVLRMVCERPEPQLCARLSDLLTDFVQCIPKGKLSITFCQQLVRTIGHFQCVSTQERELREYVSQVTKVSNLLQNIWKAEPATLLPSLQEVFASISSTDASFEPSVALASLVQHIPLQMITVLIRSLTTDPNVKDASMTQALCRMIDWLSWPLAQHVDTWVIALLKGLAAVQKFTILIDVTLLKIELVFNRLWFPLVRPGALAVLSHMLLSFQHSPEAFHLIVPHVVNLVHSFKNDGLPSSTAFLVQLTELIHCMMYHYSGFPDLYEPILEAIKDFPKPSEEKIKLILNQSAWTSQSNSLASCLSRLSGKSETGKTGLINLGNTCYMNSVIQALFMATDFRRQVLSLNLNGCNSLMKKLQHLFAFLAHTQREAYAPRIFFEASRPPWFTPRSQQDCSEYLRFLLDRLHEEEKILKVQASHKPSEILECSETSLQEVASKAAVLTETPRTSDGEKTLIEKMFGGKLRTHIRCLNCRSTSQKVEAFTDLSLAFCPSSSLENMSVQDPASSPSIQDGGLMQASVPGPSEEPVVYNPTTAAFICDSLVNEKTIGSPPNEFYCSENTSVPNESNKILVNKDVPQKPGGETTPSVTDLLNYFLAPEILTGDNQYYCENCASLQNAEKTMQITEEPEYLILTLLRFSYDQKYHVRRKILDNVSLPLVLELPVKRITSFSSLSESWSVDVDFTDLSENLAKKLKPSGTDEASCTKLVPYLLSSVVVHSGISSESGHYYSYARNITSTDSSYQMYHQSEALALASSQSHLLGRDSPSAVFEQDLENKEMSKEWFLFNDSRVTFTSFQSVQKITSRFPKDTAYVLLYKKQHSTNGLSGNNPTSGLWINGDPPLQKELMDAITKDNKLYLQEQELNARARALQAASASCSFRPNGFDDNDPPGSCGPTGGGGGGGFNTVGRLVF
Procedure, shortened: as §1

USP39 = biological target: T3, USP39 (UniProt Q53GS9)
T3 sequence (whole entry): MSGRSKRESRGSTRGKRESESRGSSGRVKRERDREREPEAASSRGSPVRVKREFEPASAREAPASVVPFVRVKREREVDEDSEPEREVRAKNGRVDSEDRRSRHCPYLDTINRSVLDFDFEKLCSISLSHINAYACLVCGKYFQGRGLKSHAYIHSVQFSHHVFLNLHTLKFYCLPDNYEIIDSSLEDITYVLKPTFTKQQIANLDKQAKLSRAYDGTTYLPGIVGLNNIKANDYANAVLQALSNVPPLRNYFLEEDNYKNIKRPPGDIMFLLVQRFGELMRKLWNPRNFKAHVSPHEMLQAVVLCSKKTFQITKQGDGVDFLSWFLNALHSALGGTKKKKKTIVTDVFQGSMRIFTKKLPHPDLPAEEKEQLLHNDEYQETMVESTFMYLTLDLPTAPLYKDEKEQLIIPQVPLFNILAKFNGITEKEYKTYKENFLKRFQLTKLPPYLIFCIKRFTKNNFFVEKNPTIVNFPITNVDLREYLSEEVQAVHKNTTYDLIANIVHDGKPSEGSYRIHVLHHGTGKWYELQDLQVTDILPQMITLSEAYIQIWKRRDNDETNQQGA
Procedure, shortened: as §1

USP4 = biological target: T4, USP4 (UniProt Q13107)
T4 sequence (whole entry): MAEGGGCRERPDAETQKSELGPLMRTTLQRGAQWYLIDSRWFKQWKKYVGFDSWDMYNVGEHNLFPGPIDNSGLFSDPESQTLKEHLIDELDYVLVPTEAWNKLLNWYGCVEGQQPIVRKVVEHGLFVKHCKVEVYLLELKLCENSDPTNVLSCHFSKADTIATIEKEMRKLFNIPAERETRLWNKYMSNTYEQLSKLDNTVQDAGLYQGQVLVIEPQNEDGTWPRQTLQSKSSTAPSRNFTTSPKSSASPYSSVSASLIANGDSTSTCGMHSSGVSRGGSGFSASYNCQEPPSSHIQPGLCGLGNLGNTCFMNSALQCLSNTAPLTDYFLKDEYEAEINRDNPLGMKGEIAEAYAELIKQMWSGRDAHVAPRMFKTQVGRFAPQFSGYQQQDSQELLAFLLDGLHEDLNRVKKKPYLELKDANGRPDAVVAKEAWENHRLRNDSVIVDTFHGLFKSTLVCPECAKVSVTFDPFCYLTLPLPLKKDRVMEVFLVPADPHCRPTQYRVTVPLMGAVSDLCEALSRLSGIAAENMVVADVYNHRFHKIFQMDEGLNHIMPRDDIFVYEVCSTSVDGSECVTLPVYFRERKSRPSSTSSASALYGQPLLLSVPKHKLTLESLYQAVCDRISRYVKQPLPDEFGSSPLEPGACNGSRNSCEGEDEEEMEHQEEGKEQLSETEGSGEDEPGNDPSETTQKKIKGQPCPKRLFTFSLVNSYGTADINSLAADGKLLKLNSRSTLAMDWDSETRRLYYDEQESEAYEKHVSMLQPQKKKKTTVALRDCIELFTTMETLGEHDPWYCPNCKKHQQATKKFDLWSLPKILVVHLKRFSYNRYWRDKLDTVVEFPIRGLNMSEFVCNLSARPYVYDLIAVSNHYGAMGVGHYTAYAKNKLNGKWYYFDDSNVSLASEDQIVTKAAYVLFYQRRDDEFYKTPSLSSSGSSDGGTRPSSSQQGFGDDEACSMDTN
Procedure, shortened: as §1

Measured: log2 ratio of Biotin-Ahx-Ub-VS probe labelling

CCc1c[nH]c(CNC(=O)CCl)n1.Cl
inactive: USP34 -0.213 | USP36 -0.245 | USP38 -0.15 | USP39 0.178 | USP4 -0.159
